In ChEMBL document CHEMBL1157539, “Thousands of chemical starting points for antimalarial lead identification” (Nature, 2010) one finds Inhibition data, which are given here for 31 compounds.

Holding throughout (assay type): functional
For experiment [1], the system named is Plasmodium falciparum. The experiment can be described thus: GSK_TCMDC: Inhibition of Plasmodium falciparum 3D7 in whole red blood cells, using parasite LDH activity as an index of growth. Test compounds present at 2uM.
The subject of experiment [2] is Plasmodium falciparum. The experiment can be described thus: GSK_TCMDC: Inhibition of Plasmodium falciparum Dd2 in whole red blood cells, using parasite LDH activity as an index of growth. Test compounds present at 2uM.
For another experiment, the system named is HepG2. The experiment can be described thus: GSK_TCMDC: Percent inhibition of human HepG2 cell line. Test compounds present at 10uM.

With `O=[N+]([O-])c1cccc(NC(=S)N2CCCN(Cc3ccc(Cl)cc3Cl)CC2)c1`, the Inhibition in the experiment on Plasmodium falciparum [1] stood at 94%; with Plasmodium falciparum [2], 50%; in the experiment on HepG2 it was 3%.

Turning to `CC(C)CCNCC(O)Cn1c2ccc(Cl)cc2c2cc(Cl)ccc21` (stereo not drawn), the results for the Inhibition with Plasmodium falciparum [1], in the experiment with Plasmodium falciparum [2] and in the experiment with HepG2 were 99%, 99% and 36%, respectively.

For `CCn1cc(C=C2Oc3c(ccc(O)c3CN3CCCCC3C)C2=O)c2ccccc21` (stereo not drawn), the Inhibition with Plasmodium falciparum [1] worked out at 94%; in the experiment on Plasmodium falciparum [2] it was 80%; in the experiment with HepG2, 0%.

In the case of `CCOc1ccc(C(C)NC(=O)c2cc(Cl)ccc2OC)cc1OCC` (stereo not drawn), the Inhibition with Plasmodium falciparum [1] came to 100%; in the experiment on Plasmodium falciparum [2], 99%; in the experiment with HepG2, 0%.

`c1cncc(CN2CCN(Cc3ccc(-c4ccc(-c5nc6ccccc6[nH]5)s4)cc3)CC2)c1`: the Inhibition with Plasmodium falciparum [1] is given as 97%; in the experiment with Plasmodium falciparum [2] it was 34%; in the experiment on HepG2, 32%.

In the case of `CCC(CC)OC(=O)C(C)c1cccc(C(=O)c2ccccc2)c1` (stereo not drawn), the Inhibition with Plasmodium falciparum [1] came to 93%; with Plasmodium falciparum [2], 0%; in the experiment with HepG2, 0%.

Turning to `COc1ccc(NC(=O)Nc2ccc(-c3ccc(-c4nc5cccc(C)c5[nH]4)s3)cc2)cc1`, the results for the Inhibition with Plasmodium falciparum [1], in the experiment with Plasmodium falciparum [2] and with HepG2 were 100%, 96% and 74%, respectively.

For the compound `CN1CCc2ccc(NC(=O)Nc3ccc(Cl)c(Cl)c3)cc2C1`, the Inhibition in the experiment with Plasmodium falciparum [1] is 80%; in the experiment with Plasmodium falciparum [2], 22%; in the experiment with HepG2, 0%.

On to `CC(=O)OC[C@H]1O[C@@H](C#Cc2ccccc2)[C@H](OC(C)=O)[C@@H](OC(C)=O)[C@@H]1OC(C)=O`, for which the Inhibition with Plasmodium falciparum [1] turned out to be 95%; with Plasmodium falciparum [2], 90%; in the experiment with HepG2, 5%.

As to `Br.CC(C)(C)c1ccccc1OCCCON1C(=N)N=C(N)NC1(C)C`, the Inhibition is 95% in the experiment with Plasmodium falciparum [1], 98% with Plasmodium falciparum [2] and 63% with HepG2.

As for `O=C(NCc1ccc(Cl)cc1)c1ccc(CN2CCCN(CC3CCCCC3)CC2)cc1.O=C(O)C(F)(F)F`, the Inhibition in the experiment with Plasmodium falciparum [1] is given as 84%; in the experiment on Plasmodium falciparum [2], 5%; in the experiment with HepG2 it was 18%.

Take `CC(C)[C@H]1CC[C@H](C)C[C@@H]1OC(=O)N[C@@H](Cc1ccc(O)cc1)C(=O)NC1CCN(Cc2ccc(OCCCN(C)C)cc2)C1` (stereo partly drawn): the values for the Inhibition with Plasmodium falciparum [1], in the experiment with Plasmodium falciparum [2] and in the experiment on HepG2 were 99%, 64% and 27%, respectively.

In the case of `Cc1cc(-c2ccc(NC(=O)Nc3ccc4nccc(N5CCN(C)CC5)c4c3)cc2C)cc(C)n1.Cl`, the Inhibition in the experiment with Plasmodium falciparum [1] is recorded as 100%; with Plasmodium falciparum [2], 76%; with HepG2, 0%.

In the case of `CSc1cccc(NC(=O)Nc2ccc(I)c(OCCN(C)C)c2)c1`, the figures for the Inhibition in the experiment with Plasmodium falciparum [1], in the experiment on Plasmodium falciparum [2] and with HepG2 were 97%, 19% and 14%, respectively.

In the case of `CC(=O)Nc1ccc(CN(Cc2ccc(F)cc2)Cc2cccc(Oc3ccccc3)c2)cc1`, the Inhibition with Plasmodium falciparum [1] worked out at 88%; with Plasmodium falciparum [2], 82%; in the experiment with HepG2, 0%.

For `COc1cccc(CNC(=O)[C@H]2CNCCN2C(=O)CCCc2ccccc2)c1.O=C(O)C(F)(F)F`, the Inhibition is listed as 91% in the experiment with Plasmodium falciparum [1], 95% in the experiment with Plasmodium falciparum [2] and 56% with HepG2.

As to `CCOC(=O)C(=O)N1c2ccc(OCC)cc2-c2c(ssc2=S)C1(C)C`, the Inhibition with Plasmodium falciparum [1] was 99%; with Plasmodium falciparum [2] it was 100%; in the experiment on HepG2 it was 5%.

For `N#Cc1cccc(NC(=O)Nc2cccc(-c3cccc(-c4nc5cc(F)ccc5[nH]4)c3)c2)c1`, the Inhibition in the experiment on Plasmodium falciparum [1] was 100%; in the experiment with Plasmodium falciparum [2], 66%; in the experiment on HepG2, 60%.

As for `CCc1cccc(NC(=O)c2ccc(CN3CCCN(CC4CCCCC4)CC3)cc2)c1.O=C(O)C(F)(F)F`, the Inhibition with Plasmodium falciparum [1] is 84%; with Plasmodium falciparum [2], 36%; with HepG2, 44%.

As for `COc1cc(-c2nc(-c3ccccc3)c(-c3ccccc3)[nH]2)cc(OC)c1O`, the Inhibition is 100% in the experiment on Plasmodium falciparum [1], 90% with Plasmodium falciparum [2] and 5% in the experiment on HepG2.

Consider `CN(C)CCNCc1cccc(-c2cccc(-c3nc4ccccc4[nH]3)c2)c1.O=C(O)C(F)(F)F`, for which the Inhibition in the experiment with Plasmodium falciparum [1] is given as 100%; in the experiment on Plasmodium falciparum [2], 63%; with HepG2, 7%.

On to `CCCCN(C)CC#Cc1ccc2[nH]c(C)c(Cl)c(=O)c2c1`, for which the values for the Inhibition with Plasmodium falciparum [1], in the experiment with Plasmodium falciparum [2] and in the experiment with HepG2 were 98%, 97% and 0%, respectively.

Regarding `CC(Oc1ccc(Cl)cc1)C(=O)Nc1cc(C(F)(F)F)ccc1N1CCOCC1` (stereo not drawn), the figures for the Inhibition with Plasmodium falciparum [1], with Plasmodium falciparum [2] and in the experiment with HepG2 were 97%, 97% and 14%, respectively.

Turning to `COc1ccc(-c2ccc(CNC(=O)c3ccc(C#N)cc3)c(F)c2)cc1CN1CCCN(C)CC1.O=C(O)C(F)(F)F`, the Inhibition came out at 90% with Plasmodium falciparum [1], 1% with Plasmodium falciparum [2] and 6% in the experiment with HepG2.

As for `CCCNC(=O)C1CCN(C(c2ccccc2)c2ccc(Cl)c(Cl)c2)CC1` (stereo not drawn), the Inhibition with Plasmodium falciparum [1] is recorded as 90%; in the experiment with Plasmodium falciparum [2], 90%; in the experiment with HepG2, 15%.

In the case of `CSc1cccc(Nc2nc3ccc(S(=O)(=O)NCC(C)C)cc3n2C(C)C(C)C)c1` (stereo not drawn), the Inhibition worked out at 93% with Plasmodium falciparum [1], 91% in the experiment with Plasmodium falciparum [2] and 3% with HepG2.

Consider `Oc1ccc(-c2cc(-c3ccc(O)cc3)nc(-c3ccccc3)n2)cc1`, for which the Inhibition is given as 96% in the experiment on Plasmodium falciparum [1], 97% in the experiment with Plasmodium falciparum [2] and 0% with HepG2.

In the case of `COc1ccc(OCCON)cc1.Cl`, the Inhibition in the experiment on Plasmodium falciparum [1] was 98%; in the experiment on Plasmodium falciparum [2] it was 0%; with HepG2 it was 0%.

On to `COc1ccc2[nH]c(/C=C/c3cccc4ccc(C)nc34)nc2c1`, for which the results for the Inhibition in the experiment with Plasmodium falciparum [1], with Plasmodium falciparum [2] and with HepG2 were 98%, 77% and 25%, respectively.

`Cc1sc(NC(=O)c2ccc([N+](=O)[O-])cc2Cl)c(C(N)=O)c1C`: the Inhibition with Plasmodium falciparum [1] was 94%; in the experiment on Plasmodium falciparum [2], 2%; in the experiment on HepG2, 2%.

Regarding `Cc1cc(Br)cnc1CCCCNC1=NC(=O)CN1C`, the Inhibition in the experiment with Plasmodium falciparum [1] was found to be 95%; with Plasmodium falciparum [2] it was 26%; in the experiment with HepG2 it was 63%.

One may read the Inhibition as the drop in the measured response relative to a control, in per cent. A low value points to a weak effect.
